Source: PubChem
ERb SRC1 inh – ER-beta (human) coactivator binding inhibition | Q92731 | TR-FRET ER-beta LBD / SRC1-Cy5 peptide binding; receptor agonist-loaded with 1 µM estradiol | actives 1.3% (n = 86,000) | inhibition, % at 25.6 µM;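 active = compounds whose percent inhibition of the receptor-coactivator binding signal exceeds about 50% in the single-dose screen, limit read from the data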;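 note: 0% = receptor plus peptide wells without compound and 100% = peptide-only wells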
Target sequence (Q92731 whole entry, looked up, the tested form may be a part): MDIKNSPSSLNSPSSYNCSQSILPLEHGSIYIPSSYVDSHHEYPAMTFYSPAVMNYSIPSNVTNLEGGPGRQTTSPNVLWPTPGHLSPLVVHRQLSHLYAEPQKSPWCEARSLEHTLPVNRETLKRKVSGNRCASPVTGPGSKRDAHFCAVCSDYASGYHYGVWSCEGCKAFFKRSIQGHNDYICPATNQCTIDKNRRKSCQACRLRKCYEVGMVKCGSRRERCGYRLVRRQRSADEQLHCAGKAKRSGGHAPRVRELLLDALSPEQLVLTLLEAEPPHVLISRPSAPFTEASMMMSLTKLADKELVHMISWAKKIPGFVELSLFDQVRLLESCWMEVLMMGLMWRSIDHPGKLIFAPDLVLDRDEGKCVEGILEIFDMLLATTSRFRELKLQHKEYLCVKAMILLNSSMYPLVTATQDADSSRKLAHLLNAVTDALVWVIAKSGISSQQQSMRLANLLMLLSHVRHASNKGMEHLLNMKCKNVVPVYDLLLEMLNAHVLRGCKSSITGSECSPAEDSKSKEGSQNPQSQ
Smad3 FoxH1 inh – blocks human Smad3 binding to FoxH1 peptide; inhibition, % at 25 µM; actives 0.29% (n = 88,000); P84022; TR-FRET Smad3/Dy647-FoxH1 peptide binding, europium anti-His;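 active = compounds that reduce the energy-transfer binding signal between the protein and its labelled peptide by more than half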;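 note: 0% = Smad3 plus labelled peptide maximal FRET and 100% = peptide-only background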
ERa coact inh – ER-alpha (human) coactivator binding inhibition | P03372 | TR-FRET ER-alpha LBD / SRC-1 peptide, estradiol-bound | inhibition, % at 25.6 µM | actives 1.7% (n = 86,000) | AID 629; in the data active = inhibition above about 50%;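 note: 0% = receptor plus peptide control and 100% = peptide only without receptor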
FAK blocker – blocks human focal adhesion kinase activity; Q05397; biochemical FAK kinase activity assay; actives 0.84% (n = 97,000); inhibition, %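 (tested at 7 µM)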; in the data active = inhibition above about 19%;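 note: 0% = DMSO and 100% = reference compound high control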
ERa coact pot – ER-alpha (human) coactivator binding potentiation; P03372; TR-FRET ERalpha-LBD/SRC-Cy5 coactivator binding, 2 h; 100 = basal binding, no effect; coactivator binding (% of control), % at 25.6 µM; actives 1.3% (n = 86,000); AID 639; in the data active = activity above about 200%;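 note: binding measured in presence of low estradiol as agonist stimulus; 0% = peptide alone without receptor and 100% = receptor with peptide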
* hit, by the source's call; · = no result shown; [ ] = another dose, or the depositor's remark. Shown are actives, neighbours in structure and some others; about 3.3% of the full set was active somewhere.

SMILES	ERb SRC1 inh	Smad3 FoxH1 inh	ERa coact inh	FAK blocker	ERa coact pot
CC(=O)N1CCN(c2ccc(S(=O)(=O)N3CCCCC3)cn2)CC1	-7	10	3	-10	115
Cc1ccc(OCc2nn3c(-c4n[nH]c5c4CCC5)nnc3s2)cc1	54*	-15	73*[fluorescence artefact?]	·	35
CCOC(=O)C1=C(O)/C(=C\c2ccc(CNC(=O)C(=O)Nc3ccc(C)c(C)c3)o2)N=C1C	55*	18	72*	-1	115
CCC(Sc1nc2cc(OC)c(OC)cc2c2nc(C)nn12)C(=O)NCc1ccco1 (stereo not given)	47	-5	50*[fluorescence artefact?]	·	132
Cc1nc2ccccc2nc(C)c1=NO	-5	13	-2	0	103
N/C(=N\c1nc2ccccc2o1)NC(=O)c1ccccc1F	-7	12	-8	10	113
O=C(Cn1cnc2sc(-c3ccccc3)cc2c1=O)NCc1ccccc1	63*[fluorescence artefact?]	4	59*[fluorescence artefact?]	9	216*
CCCCCn1c(SCC#N)nc2cc(C(=O)NC3CCCCC3)ccc2c1=O	37	21	40	·	164
COc1ccccc1-n1c(SCC(=O)NC2CCCCC2)nc2c(c1=O)SCC2	1	-2	4	3	697*
CC1N(C)c2cccc3cccc(c23)N1C	83*[fluorescence artefact?]	-4	51*[fluorescence artefact?]	1	51
O=S(=O)(c1ccc2ccccc2c1)N1CCN(S(=O)(=O)c2ccc3ccccc3c2)CC1	·	91*	·	·	·
CN1C(=O)CC(C(=O)O)SC1=Nc1cc(Cl)c(O)c(Cl)c1 (stereo not given)	54*	8	43	-1	43
COc1cc(C2CC(=O)N3CN(c4ccccc4C)CSC3=C2C#N)cc(OC)c1OC (stereo not given)	5	14	9	-1	253*[fluorescence artefact?]
Cc1nnc(SCC(=O)NCc2ccccc2)[nH]c1=O	-26	63*	-2	-3	117
CCC(=O)Nc1cccc(NC(=O)CSc2nnc(C3CC3)n2C)c1	-11	1	-6	0	204*
O=C(NCc1ccc2c(c1)OCO2)c1cc2ncc(Br)cn2n1	78*[fluorescence artefact?]	30	80*[fluorescence artefact?]	9	24
N/C(=N\c1nc2ccccc2o1)NC(=O)c1ccccc1NC(=O)c1ccccc1	82*	6	-2	-3	122
Cc1cccc(-n2nnnc2SCC(=O)c2cc(C)n(CC3CCCO3)c2C)c1 (stereo not given)	16	6	13	·	87
Cn1c(=O)c2c(nc(NCCc3ccccc3)n2CC(=O)NCCc2ccccc2)n(C)c1=O	34	2	17	2	229*[fluorescence artefact?]
Cc1sc2ncnc(NCc3ccco3)c2c1C	54*	2	58*	6	61
NC1(C(=O)NC2(C(=O)O)CCCC2)CCCC1	·	-6	·	·	·
O=C(COc1ccc(Cl)cc1)Nc1nc(-c2ccc(S(=O)(=O)N3CCOCC3)cc2)cs1	19	2	12	-1	275*[fluorescence artefact?]
CNc1nc(OCC(F)(F)F)nc(N2CCN(C34CC5CC(CC(C5)C3)C4)CC2)n1	-10	1	-9	0	126
COc1ccc(OC)c(S(=O)(=O)N2CCCCCC2)c1	-8	2	-2	·	109
CCSC[C@@H](N)C(=O)O	·	-1	·	·	·
SMILES	ERb SRC1 inh	Smad3 FoxH1 inh	ERa coact inh	FAK blocker	ERa coact pot
CN1CCN(S(=O)(=O)c2ccc3ccccc3c2)CC1	-7	3	-5	-2	130
N#Cc1c(NCCCO)nc(-c2ccco2)c2c1CCCC2	2	7	8	-1	95
Fc1ccc2c(c1)C1C=CCC1C(c1cc3c(cc1Br)OCO3)N2 (stereo not given)	·	·	·	4	·
O=C(CS(=O)(=O)c1cn(Cc2ccccc2Cl)c2ccccc12)N1CCOCC1	1	-13	-3	-2	90
COc1ccc2cc3cc(C(=O)NCc4ccco4)oc3nc2c1	27	15	24	-3	107
COc1cc2c3c(c1)/C(=C1/SC(NC(C)=O)=NC1=O)C(=O)N3C(C)(C)C=C2C	54*	11	77*[fluorescence artefact?]	1	49
CC(NC(=O)c1ccccc1)(C(=O)O)C(=O)O	·	-10	·	·	·
O=C(O)Cc1cccnc1	·	-1	·	·	·
CN(C)Cc1cc(C(C)(C)C)cc(CNC2CCCCC2)c1O	·	17	·	·	·
O=C(O)CCC(=O)Nc1ccc(-c2nnc(-c3ccco3)o2)cc1	22	-2	11	-1	87
COCCOC(=O)c1c(C)oc2ccc(NS(=O)(=O)c3ccccc3)cc12	0	1	0	2	106
